# Reference: ChEMBL document CHEMBL1201862, “PubChem BioAssay data set” (2004)
# Only a part of the results of these assays is listed, not drawn at random.
# Target: Pyruvate kinase PKM (Homo sapiens) (UniProt P14618)
# Experiment: Confirmation Concentration-Response Assay for Activators of Human Muscle isoform 2 Pyruvate Kinase: for Probe SAR.
# Type: functional
# Chain of Pyruvate kinase PKM (Homo sapiens) (P14618 2-531 limits assumed): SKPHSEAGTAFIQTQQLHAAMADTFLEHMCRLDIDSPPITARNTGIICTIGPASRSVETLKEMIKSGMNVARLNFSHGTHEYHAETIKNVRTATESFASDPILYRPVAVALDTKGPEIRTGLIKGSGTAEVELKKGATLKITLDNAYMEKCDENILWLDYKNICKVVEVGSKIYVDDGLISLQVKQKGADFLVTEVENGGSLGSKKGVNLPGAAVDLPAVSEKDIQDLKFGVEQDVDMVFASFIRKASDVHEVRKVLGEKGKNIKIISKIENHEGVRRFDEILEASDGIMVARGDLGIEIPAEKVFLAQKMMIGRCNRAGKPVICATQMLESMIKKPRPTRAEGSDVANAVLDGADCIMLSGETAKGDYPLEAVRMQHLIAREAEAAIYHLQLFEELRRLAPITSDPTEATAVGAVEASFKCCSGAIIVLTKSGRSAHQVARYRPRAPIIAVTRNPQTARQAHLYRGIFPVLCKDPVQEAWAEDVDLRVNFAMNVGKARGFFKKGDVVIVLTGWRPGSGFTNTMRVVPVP
smiles,measurement,value
C[N+](C)(C)c1cccc(S(=O)(=O)N2CCCN(S(=O)(=O)c3ccc4c(c3)OCCO4)CC2)c1,Potency,16.3 µM (active)
